Compound activity deposited in PubChem by National Center for Advancing Translational Sciences (NCATS).
ATXN2 expr inh – Primary qHTS for Inhibitors of ATXN expression | Potency, µM (highest dose often 57 µM), without a hit: top-dose activity change, negative = inhibition, actives largely listed as inhibitors | 360,000 compounds, 0.72% hits | HEK-293 ATXN2-luciferase reporter, luminescence, 24 h; also: % is scaled to controls: 0 for no effect and ±100 for the full control effect; nearly all actives have a fitted effect of over 55% in size
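ATXN2-luciferase reporter cells (luciferase flanked by upstream and downstream ATXN2 gene portions) were treated 24 h at 37 °C with compounds at up to 57 uM. SteadyGlo luminescence gave expression; GF-AFC fluorescence gave viability.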
HepG2 tox – qHTS for Inhibitors of TGF-b: Cytotox Counterscreen; HepG2 CAGA-GFP viability, ATP luminescence, 18 h; Potency, µM (top dose mostly 46.1 µM), for inactives: at the highest dose activity change, negative = cytotoxicity, usual class: cytotoxic; 410,000 compounds, 0.76% hits
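CellTiter-Glo luminescence gave cytotoxicity after 18 hours at 37 degrees C. The cells were HepG2 CAGA-GFP in 1% FBS DMEM, stimulated with 500 pg/mL TGF-beta after compound addition. %Activity was normalised to no-cell wells (complete cell-killing) and DMSO (no toxicity), and curves were fitted and classified.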
TGFb SMAD3 inh – qHTS for Inhibitors of TGF-b. Potency, µM (series often up to 46.1 µM), for inactives: at the highest dose activity, negative = inhibition, most hits filed as inhibitors. 410,000 compounds, 1.2% hits. HepG2 CAGA-GFP TGF-b/SMAD3 reporter, GFP fluorescence, 18 h; TGF-beta stimulated, 500 pg/mL final; also: % is scaled to controls: 0 for no effect and ±100 for the full control effect; nearly all actives have a fitted effect of over 65% in size
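Smad-responsive CAGA-GFP expression was quantified in HEPG2 cells exposed to compounds and 500 pg/mL final TGF-beta for 18 h at 37 degrees C; unstimulated wells defined full inhibition.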
S2 tox – Viability Counterscreen for Primary qHTS for Inhibitors of ATXN expression; 400,000 compounds, 0.49% hits; AID 651635, 2014; Potency, µM (highest dose often 56.7 µM), actives largely listed as cytotoxic; S2 cells (HEK-293 line with an ATXN2-luciferase reporter) viability, CellTiter-Fluor protease fluorescence, 24 h; also: nearly all actives have a fitted effect of over 40% in size
Numbers without * were called inactive; i = inactive; ? = inconclusive; · = no result given; ! = not active in a repeat. An excerpt weighted towards active compounds, which were near 2.3% of everything screened. Calls follow the shape of the dose curve; as a rule, active = well fitted curve in the direction sought with a large enough effect; inconclusive = small, poorly fitted or top-dose-only effect, or another doubt; inactive = no such curve, though single readings can be large; an effect the other way counts as inactive or inconclusive. Potency is read from the fitted curve at half-maximal effect.

SMILES	ATXN2 expr inh	HepG2 tox	TGFb SMAD3 inh	S2 tox
CN(C)CCCN(C(=O)CCc1ccccc1)c1nc2ccc(Br)cc2s1	25µM*	-102%	16µM*	?
COC(=O)C1CCCCN1Cc1ccc2c(c1)CN(C(=O)c1ccc(C)s1)CCO2 (stereo not drawn)	·	·	·	i
O=C1Cc2ccccc2C1=C1C=c2ccccc2=C1	·	0%	-1%	·
C/C=C1\[C@H]2C=C(C)C[C@]1(N)c1ccc(=O)[nH]c1C2	15%	·	·	i
CN(C)CC1CCC/C(=C\c2ccc(OC(=O)/C=C/c3ccccc3)cc2)C1=O (stereo not drawn)	25µM*	-3%	-11%	·
C=CCc1cccc(/C=N/NC(=O)CCC(=O)Nc2ccc(F)cc2)c1O	3.5µM*	-16%	?	i
O=C(CSc1nc(=O)n(Cc2ccco2)c2c1CCC2)Nc1cccc(F)c1	?	-22%	7.9µM*	i
C/C=C1\COC(C(=O)NCCCN2CCCC2=O)(C(F)(F)F)C=C1C=C(C)C (stereo not drawn)	8%	11µM*!	?	i
CCC(=O)NC(C)c1cc(Cl)c2cccnc2c1O (stereo not drawn)	8.9µM*	-58%	1.8µM*	?
Cc1cccc(/N=C/c2c(O)ccc3oc4c(c23)CCCC4)n1	-28%	1%	16µM*	i
NS(=O)(=O)c1ccc(N2N=C(c3ccccc3)CC2c2ccc(Br)cc2)cc1 (stereo not drawn)	?	28µM*	?	?
c1cnc2cc3c(cc2n1)[C@@H]1CNC[C@H]3C1	·	·	·	i
CCN(CC)c1nc(-c2ccccn2)nc(-c2ccccc2)c1C#N	4.5µM*	-36%	?	?
CO[C@H]1[C@H](NC(=O)c2cccc(F)c2)c2ccccc2C12CCN(Cc1ccco1)CC2	·	·	·	i
CSc1ccc(/C=C/c2nc3ccccc3n2S(=O)(=O)c2ccc(Br)cc2)cc1	?	-97%	?	i
C[C@@H]1C(c2cccc(Cl)c2)=NN(c2ccc(Br)cc2)[C@H]1C(=O)N1CCOC1=O	-17%	-30%	10µM*	·
COc1ccc(-c2cc(NC=O)c3ncc(-c4cccc(C(=O)NCCN(C)C)c4)n3c2)cc1	?	-25%	?	i
Cc1cccc(Oc2ccc(Cl)cc2N)c1	3%	20µM*	-32%	i
CCCN1CCCc2cc(CN(CCCN3CCOCC3)C(=O)Nc3ccc(Cl)c(Cl)c3)ccc21	0%	-37%	?	10µM*
CCOC(=O)CC(NC(=O)CCc1c(C)nc2nc(C)nn2c1C)c1ccc(OC(C)C)cc1 (stereo not drawn)	2%	3%	2%	i
OC[C@H]1O[C@@H](Oc2cc(O)cc(C=Cc3ccc(O)cc3)c2)[C@H](O)[C@@H](O)[C@H]1O	15%	·	·	·
COc1ccc(-c2nn(C)c3sc(C(=O)Nc4cc(OC)c(OC)c(OC)c4)cc23)cc1OC	·	-21%	0%	·
CNc1nc(NCc2ccco2)c2ccccc2n1	·	-39%	2.8µM*	·
Cc1ccc(-c2nnc3c(C(F)(F)F)nc4ccccc4n23)cc1	-6%	-42%	?	?
Cc1ccc(NC(=O)C2=C(c3ccccc3)S(=O)(=O)CCS2(=O)=O)cc1	?	7.1µM*	3.5µM*	11µM*
SMILES	ATXN2 expr inh	HepG2 tox	TGFb SMAD3 inh	S2 tox
COc1cccc(Nc2nc(C(N)C3CCCCC3)cs2)n1 (stereo not drawn)	0%	16µM*	?	·
CC1CCN(S(=O)(=O)c2ccc3nc(NCc4ccc(N(C)C)cc4)ccc3c2)CC1	?	-12%	?	?
COc1cccc(/C=N/Nc2nccnc2Cl)c1O	5.6µM*	11µM*	-29%	?
COc1ccc2ccccc2c1CNC(C)c1ccccc1 (stereo not drawn)	·	-30%	4%	i
CC[C@]12c3[nH]c4cc(CCC(=O)N(C)C)ccc4c3CCN1C(=O)[C@@H](CC(=O)NC/C=C(\C)CCC=C(C)C)C[C@@H]2C(=O)N1CCN(C(=O)C2CC2)CC1	-22%	-17%	?	?
Nc1[nH]c(C(=O)c2ccccc2)c(-c2ccc(Br)cc2)c1C(=O)NCCc1c[nH]c2ccccc12	?	·	·	22µM*
CCOc1cc(/C=N/Nc2cc(C)nc(-n3nc(C)cc3C)n2)ccc1O	1.3µM*	-37%	?	?
CCOc1ccc2nc(C)cc(Nc3ccc4c(c3)OCCO4)c2c1	?	-81%	22µM*	?
COc1cccc([C@@H](C)NCCCc2ccccc2Cl)c1	4%	·	·	·
CCN(C(=O)C1CCN(c2ncnc3c2nc2n3CCCCC2)CC1)c1cccc(Cl)c1	·	-22%	11µM*	·
